Calb FLC: affects C. albicans growth with fluconazole; C. albicans CaCi-2 (fluconazole-resistant clinical isolate) + fluconazole, Alamar Blue growth, 48 h; growth inhibition, % (test concentration not listed); 300,000 compounds, 0.57% hits;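 active = growth inhibition above about 58% in most replicates, limit read from the data, passing the limit was not always enough; inconclusive = exactly half the replicates above a set limit; inactive = most replicates below a set limit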;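 note: all wells also contain fluconazole at 8 µg/ml as a sub-toxic cotreatment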
Mdm2 MdmX PPI: disrupts the human Mdm2-MdmX interaction; 330,000 compounds, 3% hits; SaOS-2 split-luciferase Mdm2/MdmX complementation, luminescence; AID 485346; inhibition, % at 8 µM;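 active = inhibition of at least 50% at 8 µM in the primary screen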
Target sequence (O15151 whole entry, looked up): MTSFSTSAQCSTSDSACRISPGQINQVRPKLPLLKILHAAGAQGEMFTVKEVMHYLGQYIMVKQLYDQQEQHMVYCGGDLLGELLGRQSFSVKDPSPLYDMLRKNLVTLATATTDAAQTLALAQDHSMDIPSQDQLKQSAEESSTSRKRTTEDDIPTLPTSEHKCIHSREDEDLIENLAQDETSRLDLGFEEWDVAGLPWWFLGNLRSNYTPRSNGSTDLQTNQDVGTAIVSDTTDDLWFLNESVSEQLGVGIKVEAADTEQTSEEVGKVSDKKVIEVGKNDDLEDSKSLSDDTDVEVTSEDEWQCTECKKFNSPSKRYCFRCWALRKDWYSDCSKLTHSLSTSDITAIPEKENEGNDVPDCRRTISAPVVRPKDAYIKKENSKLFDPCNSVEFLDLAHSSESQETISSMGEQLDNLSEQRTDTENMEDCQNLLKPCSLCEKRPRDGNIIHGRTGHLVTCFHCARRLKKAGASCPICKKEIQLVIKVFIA
Target sequence (Q00987 whole entry, looked up): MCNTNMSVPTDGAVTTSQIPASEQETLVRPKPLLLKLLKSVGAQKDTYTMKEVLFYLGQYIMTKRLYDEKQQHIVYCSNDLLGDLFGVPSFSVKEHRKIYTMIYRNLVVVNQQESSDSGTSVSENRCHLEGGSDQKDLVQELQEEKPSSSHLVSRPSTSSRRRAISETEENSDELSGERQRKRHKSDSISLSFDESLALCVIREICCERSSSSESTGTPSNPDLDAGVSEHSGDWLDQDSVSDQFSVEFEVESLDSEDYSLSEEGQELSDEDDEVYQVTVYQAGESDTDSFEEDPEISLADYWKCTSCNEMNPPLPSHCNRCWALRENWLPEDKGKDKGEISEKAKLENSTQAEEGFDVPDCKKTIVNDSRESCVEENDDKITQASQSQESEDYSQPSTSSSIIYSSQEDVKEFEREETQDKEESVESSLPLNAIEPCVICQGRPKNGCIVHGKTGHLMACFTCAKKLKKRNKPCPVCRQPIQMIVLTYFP
SKKanGAS inh: inhibitors of SKKanGAS S. pyogenes growth in kanamycin (SK-promoter or general growth effect); BacTiter-Glo, 6 h; inhibition, % at 7.5 µM; 300,000 compounds, 1.3% hits;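 active = mean replicate score, as percent of positive control median, at least 50; inconclusive = mean below 50 but one replicate at or above 50; inactive = mean and every replicate below 50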;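 note: strain carries kanamycin resistance gene driven by streptokinase promoter and grows in 40 µg/ml kanamycin; loss of luminescence reflects streptokinase promoter inhibition or plain growth inhibition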
MPTP block: permeability transition pore inhibition; 360,000 compounds, 1.4% hits; inhibition, % at 10 µM; isolated mouse mitochondria, Ca2+ swelling absorbance, 30 min;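 active = inhibition of 50% or more, scaled per plate between neutral and stimulator controls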
CSC inhib: blocks cancer stem cells | inhibition, % at 7.5 µM | 300,000 compounds, 1.1% hits | cancer stem cell-like cells viability, luminescence; in the data active = inhibition above about 75%; inconclusive = no clear call, values can overlap the other calls; tested in HMLE shEcad cells
Beta cell apopt: blocks beta cell apoptosis. INS-1E cytokine-induced death, ATP luminescence, 48 h; percent of positive-control rescue, neutral wells zero. protection from apoptosis, % (concentration not given with the values). 300,000 compounds, 0.8% hits;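 active = Every replicate reaches about 75%, or at least half do and their mean reaches it too, limit read from the data; inconclusive = At least half of replicates reach the limit but their mean does not; inactive = Under half of replicates reach the limit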;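 note: higher means more ATP so stronger rescue from cytokine killing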
Large screens that a line does not name were inactive. Compounds with a hit are over-represented: about 5.4% of the library has one in this group of screens.

COC(=O)c1ccc(/C=C/c2ccc3cccc(OC(C)=O)c3n2)cc1	SKKanGAS inh 53
N#Cc1c(Nc2cccc(F)c2)sc2c(O)cc(=O)[nH]c12	SKKanGAS inh 113
Cc1ccc(S(=O)(=O)NCCSc2nnnn2-c2ccc(C(N)=O)cc2)cc1	none
Cc1nn(-c2ccccc2)c2sc(-c3n[nH]c(=S)o3)cc12	SKKanGAS inh 80
Cc1ccc(NC2=C(NCCO)C(=O)c3ccccc3C2=O)cc1	none
O=C(O)COc1ccc(-c2nc(-c3ccccc3)c(-c3ccccc3)[nH]2)cc1	none
O=C(Nc1ccc(Cc2ccncc2)cc1)c1cccc([N+](=O)[O-])c1	none
O=C(CON=C1c2ccccc2-c2ccccc21)NC12CC3CC(CC(C3)C1)C2	CSC inhib 179
O=C(N/N=C/c1oc(O)c2ccccc12)c1ccccc1	none
CCOc1ccc2oc(C(=O)NNC(=O)c3ccccc3O)c(C)c2c1	SKKanGAS inh 69 (no result: CSC inhib)
Cc1cccc(C)c1OCc1cc(C(=O)N2CC3C[C@@H]4CC2C[C@H](C3)C4)no1	CSC inhib 107
CC(C)(C)NC(=O)CSc1nc2ccc(Nc3nc(N4CCOCC4)nc(N4CCOCC4)n3)cc2s1	none
COc1ccc2sc(-c3ccc(N(C)C)cc3)c(C#CCCO)c2c1	CSC inhib 122 (no result: Calb FLC, SKKanGAS inh)
O=C(NCCc1c[nH]c2ccccc12)C(=O)NCC1OCCN1S(=O)(=O)c1ccccc1 (configuration not stated)	none
CCCn1nnnc1NC(=O)c1ccc2ccccc2c1	Calb FLC 116, SKKanGAS inh 90
Cc1cc(Oc2ccc(Cl)cc2)nc(-c2ccccc2O)n1	SKKanGAS inh 53 (no result: Calb FLC)
Cc1cccc(N2CCN(C(=O)c3ccc4nc(N5CCCCC5)sc4c3)CC2)c1C	SKKanGAS inh 51, CSC inhib 84
Cn1c(O)c(/C=N/NC(=O)c2cc3ccccc3cc2O)c2ccccc21	Calb FLC 83, SKKanGAS inh 104 (no result: CSC inhib)
O=C(CSc1n[nH]c(=O)n1Cc1ccccc1)Nc1ccc(N2CCOCC2)cc1	none (no result: Calb FLC, SKKanGAS inh, CSC inhib, Beta cell apopt)
CC(C)(C)NC(=O)Cn1nnc(-c2ccc(OCc3c(F)cccc3Cl)cc2)n1	CSC inhib 78
CC(=O)Nc1ccccc1/C=C/c1ccc2c(C)cc(C)c(O)c2n1	Calb FLC 109
COC(=O)CSc1nc(N)c2c3c(sc2n1)C(c1ccccc1)SC(c1ccccc1)C3 (configuration not stated)	CSC inhib active
CC(C)(C)c1ccc(Cn2nnc3c(=O)[nH]c(C4CCCN(C(=O)c5cccs5)C4)nc32)cc1 (configuration not stated)	CSC inhib 79
O=C(Nc1nc2ccc(SC(F)F)cc2s1)c1ccc(NS(=O)(=O)c2ccc(F)c(F)c2)cc1	Calb FLC inconclusive, SKKanGAS inh 114, CSC inhib 79
O=C(Cc1c(F)c(F)c(F)c(F)c1F)OC12CC3CC(C1)C(=O)C(C3)C2	none
CCc1nnc(NC(=O)c2sc3nc4cc(C)ccc4cc3c2N)s1	SKKanGAS inh 93
Cc1ccc(C(=O)N/N=C/c2ccc(-c3cccc(Cl)c3)o2)cn1	none
CC(/C=C1\SC(=S)N(NC(=O)c2ccc(O)cc2)C1=O)=C\c1ccccc1	CSC inhib 76
O=C(NC(=S)NNC(=O)c1ccccc1O)c1ccc([N+](=O)[O-])cc1	none
Cc1ccc(C)c(CNS(=O)(=O)c2c(C)[nH]c(C)c2C(=O)N2CCCCC2)c1	none
Cc1ccccc1OCCCc1c(C)n[nH]c1C	SKKanGAS inh 64
CCOC(=O)C(Cc1ccccc1)C(=O)Nc1ccccc1C (configuration not stated)	Calb FLC inconclusive
Fc1cccc(Cl)c1Cn1ncc2ccccc21	none
COC(=O)c1c(-c2ccc(OC)cc2)oc2ccc(-c3cc(OC)c(OC)c(OC)c3)cc12	CSC inhib 100
Cc1ccccc1N=C(NOCc1ccc(Cl)cc1Cl)c1nonc1N	CSC inhib 98
Nc1nnnn1/N=C/c1ccc(Cl)cc1	none (no result: CSC inhib, Beta cell apopt)
C#CCN(C(=O)c1cc(COc2ccc(C)c(C)c2)on1)C1CCCCC1	none (no result: Beta cell apopt)
COc1ccc(OCC(=O)OCC(=O)Nc2cc(S(=O)(=O)N3CCOCC3)ccc2Cl)cc1	none (no result: Calb FLC, SKKanGAS inh)
CC(C)(C)S(=O)(=O)c1cnc(N2CCCC2)nc1N	none
CCOc1ccccc1OCC(=O)OC(C)C(=O)Nc1ncc(Cl)cc1Cl (configuration not stated)	none (no result: Calb FLC, SKKanGAS inh, CSC inhib)
CCCc1cc(-c2nc(N)ncc2-c2ccc3c(c2)OCCCO3)c(O)cc1OC	CSC inhib 173
Cc1cc(OCC(=O)Nc2ccc(CN3CCOCC3)cc2)ccc1Cl	none
OC(CNCCC1C=Nc2ccccc21)Cn1c2ccc(Cl)cc2c2cc(Cl)ccc21 (configuration not stated)	Calb FLC 99, SKKanGAS inh 136, CSC inhib 106, Beta cell apopt 100 (no result: Mdm2 MdmX PPI)
O=C(O)COc1ccccc1C=NNc1ccc([N+](=O)[O-])cc1S(=O)(=O)Nc1ccc(Cl)cc1	none (no result: Calb FLC, SKKanGAS inh)
CCc1ccc(N2C=C(C(=O)OC)C(c3cccc4ccccc34)C(C#N)=C2N)cc1 (configuration not stated)	none (no result: Calb FLC, Mdm2 MdmX PPI, SKKanGAS inh, CSC inhib, Beta cell apopt)
Cc1ccc2nc(-c3cccc(NS(C)(=O)=O)c3)cc(-c3ccccc3)c2c1	CSC inhib 115
Oc1c(C(Nc2cccc(C(F)(F)F)c2)c2cccnc2)ccc2cccnc12 (configuration not stated)	Calb FLC 96, SKKanGAS inh inconclusive
CC1(C)Cc2cccc(C(=O)Nc3ccc(F)cc3F)c2O1	none (no result: Beta cell apopt)
Cc1cc(Cl)ccc1OCC(=O)NNC(=O)c1cccs1	none
O=C(CCNS(=O)(=O)c1cccc2nsnc12)N1CC(=O)N(CCc2ccccc2)C(=O)C1	none
O=C(NCc1ccc(Cl)cc1)c1cccc(NC(=O)c2ccccc2)c1	CSC inhib 111
O=C(NNC(=S)NC(=O)c1ccc(Br)cc1)c1cccc([N+](=O)[O-])c1	SKKanGAS inh 102
Cc1cc([N+](=O)[O-])nn1Cc1ccc(C(=O)N/N=C/c2ccccc2)cc1	none
CON/C=C(\C=Nc1ccc(Cl)cc1Cl)c1ncc(C(F)(F)F)cc1Cl	Calb FLC 94
CCOc1ccc(/C=N/NC(=O)c2[nH]ncc2Br)c(O)c1	Calb FLC 114, CSC inhib 87, Beta cell apopt 77
O=C(COc1ccccc1)Nc1nnc(-c2ccccc2Cl)o1	SKKanGAS inh 53
COC(=O)C1=NN(C(=O)c2ccc(Cl)cc2)C(O)(c2ccccc2)C1 (configuration not stated)	Calb FLC 59
N#Cc1ccccc1Sc1ccccc1C(=O)Nc1ccc2ccccc2c1	none
COc1cc(OC)cc(-c2nnc(NC(=O)Cc3ccc(F)cc3)o2)c1	none
COc1ccccc1NS(=O)(=O)c1ccc(N/N=C/c2c(C)nn(-c3ccccc3)c2N2CCCC2)c([N+](=O)[O-])c1	none
